The text below walks through data of PubChem BioAssay (Tox21).

A short description of assay [1]: qHTS RealTime-Glo MT Cell Viability Assay in HepG2 cells - 32 hour (AID 1224877). Also: nearly all actives have a fitted effect of over 55% in size. Particulars: RealTime-Glo luminescence; series mostly up to 76.8 µM. A digest of the protocol:
(§1)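 Tox21 10K library screened in qHTS format on HepG2 cells carrying RealTime-Glo reagents. Compounds were added after a 5 h preincubation, and the luminescent signal from continuous culture was measured repeatedly during 40 h treatment.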
For orientation: In qHTS, concentration-response curves come from the screen itself.

Assay [2] is described as follows: A CellTox Green Cytotoxicity Assay to monitor cytotoxicity in HepG2 cells - 40 hour (AID 1224879). Also: nearly all actives have a fitted effect of over 40% in size. To be noted: CellTox Green fluorescence; series mostly up to 76.8 µM. A digest of the protocol: (§2)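 Cytotoxicity was tracked as dead-cell DNA fluorescence in HepG2 cells treated with test compounds at 37 C; each time-point value comes from one kinetic series spanning 0, 8, 16, 24, 32 and 40 h.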

Assay [3] in a line: qHTS RealTime-Glo MT Cell Viability Assay in HEK293 cells - 0 hour (AID 1224880). Also: top concentration of the series differs between compounds; nearly all actives have a fitted effect of over 45% in size. To be noted: RealTime-Glo luminescence; series mostly up to 76.8 µM. A digest of the protocol: (§3)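 Kinetic, non-lysing viability readout. Seed HEK293 (600/well) with reagent, incubate 5 h at 37 C/5% CO2, pin 23 nL compound in DMSO, incubate at 37 C, read luminescence at 0, 8, 16, 24, 32, 40 h.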
The nature of assay [4]: A CellTox Green Cytotoxicity Assay to monitor cytotoxicity in HEK293 cells - 32 hour (AID 1224881). Also: nearly all actives have a fitted effect of over 40% in size. To be noted: CellTox Green fluorescence; series mostly up to 76.8 µM. The essentials: (§4)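 Real-time, in one plate: 600 HEK293 cells/well with dead-cell DNA dye, pinned compound after 5 h, 37 C incubation over 40 h; viable cells give no appreciable fluorescence.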
Assay [5] can be described thus: A CellTox Green Cytotoxicity Assay to monitor cytotoxicity in HEK293 cells - 8 hour (AID 1224884). Also: nearly all actives have a fitted effect of over 35% in size. To be noted: CellTox Green fluorescence; series mostly up to 76.8 µM. A digest of the protocol: as §4
Assay [6] can be described thus: qHTS RealTime-Glo MT Cell Viability Assay in HepG2 cells - 16 hour (AID 1224885). Also: nearly all actives have a fitted effect of over 50% in size. Particulars: RealTime-Glo luminescence; series mostly up to 76.8 µM. A digest of the protocol:
as §1

Assay [7] can be described thus: qHTS RealTime-Glo MT Cell Viability Assay in HEK293 cells - 24 hour (AID 1224886). Also: top concentration of the series differs between compounds; nearly all actives have a fitted effect of over 50% in size. To be noted: RealTime-Glo luminescence; series mostly up to 76.8 µM. The essentials:
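Luminescence generated by NanoLuc from substrate produced by living HEK293 cells served as the viability signal. Each value reflects the reading at its stated time point during continuous 40 h compound exposure at 37 C.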

The nature of assay [8]: qHTS RealTime-Glo MT Cell Viability Assay in HEK293 cells - 8 hour (AID 1224887). Also: top concentration of the series differs between compounds; nearly all actives have a fitted effect of over 50% in size. Particulars: RealTime-Glo luminescence; series mostly up to 76.8 µM. A digest of the protocol: as §3
Assay [9] in a line: A CellTox Green Cytotoxicity Assay to monitor cytotoxicity in HEK293 cells - 16 hour (AID 1224888). Also: nearly all actives have a fitted effect of over 35% in size. To be noted: CellTox Green fluorescence; series mostly up to 76.8 µM. The essentials: as §4
Assay [10] is described as follows: qHTS RealTime-Glo MT Cell Viability Assay in HepG2 cells - 0 hour (AID 1224889). Also: nearly all actives have a fitted effect of over 50% in size. Also: potency is read from the fitted curve at half-maximal effect. Particulars: RealTime-Glo luminescence; series mostly up to 76.8 µM. A digest of the protocol:
as §1

A short description of assay [11]: qHTS assay to identify small molecule antagonists of the estrogen receptor alpha (ER-alpha) signaling pathway using the BG1 cell line in the presence of 0.1 nM 17-beta-estradiol - cell viability counter screen (AID 1259241). Also: nearly all actives have a fitted effect of over 40% in size. To be noted: VM7Luc4E2 (BG1) viability, CellTiter-Fluor protease, 22 h, 0.1 nM estradiol agonist added; series mostly up to 92.4 µM. The essentials: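 VM7Luc4E2, 4,000 cells/well, phenol red-free medium + 10% charcoal-stripped FBS; 24 hr plating; cpd + 0.1 nM E2 final, 22 hr 37C/5% CO2; CellTiter-Fluor 30 min, fluorescence.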

Assay [12] is described as follows: qHTS assay to identify small molecule antagonists of the androgen receptor (AR) signaling pathway using the MDA cell line in the presence of 0.5 nM R1881 - cell viability counter screen (AID 1259242). Also: nearly all actives have a fitted effect of over 45% in size. To be noted: MDA-kb2 viability, CellTiter-Fluor protease fluorescence, 16 h; series mostly up to 92.4 µM. A digest of the protocol:
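Cells seeded at 3,000/well and allowed 5 hr at 37C, 0% CO2 before compound transfer and R1881 (0.5 nM final) addition; 16 hr later, live-cell protease fluorescence indicated cytotoxicity.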

The nature of assay [13]: qHTS assay to identify small molecule phospholipidosis (PLD) inducers (AID 1259344; active = well fitted curve in the direction sought with a large enough effect; an effect the other way counts as inactive or inconclusive). Particulars: HepG2 phospholipidosis, LipidTOX Red imaging, 24 h; series mostly up to 38.3 µM. The essentials: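 Image-based: LipidTOX Red pit count/intensity per well and per cell; HepG2, 24 h compound at 37 C, PFA fixation, Hoechst counterstain.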
Assay [14] is described as follows: A CellTox Green Cytotoxicity Assay to monitor cytotoxicity in HepG2 cells - 16 hour (AID 1224876). Also: nearly all actives have a fitted effect of over 45% in size. Particulars: CellTox Green fluorescence; series mostly up to 76.8 µM. A digest of the protocol:
as §2

A short description of assay [15]: A CellTox Green Cytotoxicity Assay to monitor cytotoxicity in HepG2 cells - 24 hour (AID 1224878). Also: nearly all actives have a fitted effect of over 45% in size. Also: potency is read from the fitted curve at half-maximal effect. To be noted: CellTox Green fluorescence; series mostly up to 76.8 µM. A digest of the protocol: as §2
A short description of assay [16]: A CellTox Green Cytotoxicity Assay to monitor cytotoxicity in HepG2 cells - 0 hour (AID 1224882). Also: nearly all actives have a fitted effect of over 35% in size. Particulars: CellTox Green fluorescence; series mostly up to 76.8 µM. The essentials:
as §2

Assay [17] is described as follows: A CellTox Green Cytotoxicity Assay to monitor cytotoxicity in HepG2 cells - 8 hour (AID 1224890). Also: nearly all actives have a fitted effect of over 45% in size. Also: potency is read from the fitted curve at half-maximal effect. Particulars: CellTox Green fluorescence; series mostly up to 76.8 µM. A digest of the protocol:
as §2

The target of assay [18] is Androgen receptor (Homo sapiens) (UniProt P10275). In words: qHTS assay to identify small molecule antagonists of the androgen receptor (AR) signaling pathway using the MDA cell line in the presence of 0.5 nM R1881 (AID 1259243). Also: nearly all actives have a fitted effect of over 50% in size. To be noted: MDA-kb2 MMTV-luciferase, R1881 0.5 nM, 16 h; series mostly up to 42.5 µM. The essentials: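 Luminescence from an AR/GR-responsive MMTV-luciferase construct in MDA-kb2 breast carcinoma cells, read 30 min after ONE-Glo, following 16 hr co-treatment with compounds and 0.5 nM R1881.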

A short description of assay [19]: A CellTox Green Cytotoxicity Assay to monitor cytotoxicity in HepG2 cells - 32 hour (AID 1224883). Also: nearly all actives have a fitted effect of over 50% in size. To be noted: CellTox Green fluorescence; series mostly up to 76.8 µM. A digest of the protocol:
as §2

Assay [20] addresses Estrogen receptor (Homo sapiens) (UniProt P03372). In words: qHTS assay to identify small molecule antagonists of the estrogen receptor alpha (ER-alpha) signaling pathway using the BG1 cell line in the presence of 0.1 nM 17-beta-estradiol (AID 1259244). Also: nearly all actives have a fitted effect of over 50% in size. To be noted: VM7Luc4E2 (BG1) ERE-luciferase, antagonist mode, 0.1 nM E2, 22 h; series mostly up to 92.4 µM. The essentials: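 Luciferase signal from VM7Luc4E2 ERE-reporter cells, co-dosed with test compound and 0.1 nM final 17beta-estradiol for 22 h, read with ONE-Glo.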

SMILES strings stand for the structures. Values without a mark were called inactive. Results filed as inconclusive are left out. Calls of active or inactive are those of the source. Unless noted, calls follow the shape of the dose curve; as a rule, active = well fitted curve in the direction sought with a large enough effect in the repeat runs; inconclusive = weak or mixed curves; inactive = no such curve, though single readings can be large; an effect the other way counts as inactive or inconclusive.
% is scaled to controls: 0 for no effect and ±100 for the full control effect.

Estrogen receptor (Homo sapiens), sequence (P03372 whole entry, looked up): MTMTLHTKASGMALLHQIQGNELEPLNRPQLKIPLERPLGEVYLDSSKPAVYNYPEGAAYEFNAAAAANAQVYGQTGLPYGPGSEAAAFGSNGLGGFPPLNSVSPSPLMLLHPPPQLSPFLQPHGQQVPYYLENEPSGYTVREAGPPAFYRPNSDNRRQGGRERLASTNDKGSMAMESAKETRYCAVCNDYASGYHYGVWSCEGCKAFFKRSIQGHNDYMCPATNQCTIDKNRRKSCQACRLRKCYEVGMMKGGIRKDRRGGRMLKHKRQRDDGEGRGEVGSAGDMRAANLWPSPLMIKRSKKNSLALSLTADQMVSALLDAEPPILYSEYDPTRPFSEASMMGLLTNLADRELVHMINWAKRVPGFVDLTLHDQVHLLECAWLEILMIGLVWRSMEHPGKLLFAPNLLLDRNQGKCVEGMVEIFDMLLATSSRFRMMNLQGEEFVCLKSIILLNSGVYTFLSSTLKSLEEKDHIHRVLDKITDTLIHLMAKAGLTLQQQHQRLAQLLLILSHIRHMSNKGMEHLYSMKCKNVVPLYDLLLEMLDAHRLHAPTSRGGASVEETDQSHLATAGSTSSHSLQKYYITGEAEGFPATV
Androgen receptor (Homo sapiens), sequence (P10275 whole entry, looked up): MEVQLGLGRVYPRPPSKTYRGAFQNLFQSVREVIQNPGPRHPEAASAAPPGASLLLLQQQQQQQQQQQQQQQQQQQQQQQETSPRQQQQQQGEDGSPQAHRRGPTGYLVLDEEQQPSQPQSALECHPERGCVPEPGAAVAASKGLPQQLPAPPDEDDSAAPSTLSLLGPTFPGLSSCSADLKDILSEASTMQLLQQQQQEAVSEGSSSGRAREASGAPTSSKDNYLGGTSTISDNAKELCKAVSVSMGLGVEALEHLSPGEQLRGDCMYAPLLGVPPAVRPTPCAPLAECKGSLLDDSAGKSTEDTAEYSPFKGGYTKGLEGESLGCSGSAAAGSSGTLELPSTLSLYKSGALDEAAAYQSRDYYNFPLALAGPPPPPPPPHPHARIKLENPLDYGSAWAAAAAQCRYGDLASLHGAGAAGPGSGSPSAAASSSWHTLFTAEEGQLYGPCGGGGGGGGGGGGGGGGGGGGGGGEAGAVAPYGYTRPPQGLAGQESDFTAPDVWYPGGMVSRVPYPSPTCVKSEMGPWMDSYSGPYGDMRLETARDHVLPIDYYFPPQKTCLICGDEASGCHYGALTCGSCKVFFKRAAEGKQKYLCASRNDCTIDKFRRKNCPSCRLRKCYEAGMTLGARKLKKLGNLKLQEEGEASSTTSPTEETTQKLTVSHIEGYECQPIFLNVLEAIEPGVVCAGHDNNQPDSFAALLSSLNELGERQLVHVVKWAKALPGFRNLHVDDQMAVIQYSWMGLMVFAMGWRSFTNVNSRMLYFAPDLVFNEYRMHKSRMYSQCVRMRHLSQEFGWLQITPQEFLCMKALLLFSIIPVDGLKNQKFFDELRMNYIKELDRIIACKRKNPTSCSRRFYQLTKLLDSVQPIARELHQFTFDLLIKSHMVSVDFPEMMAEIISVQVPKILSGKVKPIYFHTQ

Regarding `NS(=O)(=O)c1cc2c(cc1Cl)NC(CC1CCCC1)NS2(=O)=O` (stereo unspecified), the result in assay [1], in [3], in assay [6] and in assay [13] was inactive. Besides, the Potency entry in [2], in assay [4], in [5], in assay [7], in [8] and in [9] was “inactive” each time. Moreover, the Potency result in assay [10], in [11] and in assay [12] was “inactive” in each case.

On to `O=C(CN1CCN(Cc2ccc3c(c2)OCO3)CC1)N1c2ccccc2Sc2ccccc21`, for which the Potency result in assay [14], in [15], in assay [4], in assay [16], in assay [5] and in assay [7] was “inactive” each time. In addition, the Potency result in assay [8], in assay [9], in [10], in assay [17], in [11] and in [12] was “inactive” in each case. For the same molecule, the outcome in assay [1], in assay [3], in assay [6], in assay [18] and in [13] was inactive.

Regarding `O=C1c2ccccc2-c2ccccc21`, the Potency result in assay [14], in assay [15], in assay [2], in assay [4], in assay [16] and in assay [19] was “inactive” throughout. Further, the Potency entry in assay [5], in assay [7], in assay [8], in assay [9], in assay [10] and in assay [11] was “inactive” in each case. Besides, the Potency result in assay [12] was “inactive”. Further, the result in assay [1] and in assay [6] was inactive.

`Cc1oc(=O)oc1CN1CCN(c2cc3c(cc2F)c(=O)c(C(=O)O)c2n3C(C)S2)CC1` (stereo unspecified): the molecule was called inactive in [1], in [6] and in [13]. Further, the Potency in assay [15] is 0.535 µM (active); in assay [17], 535 nM (active). Also, the Potency result in assay [4], in assay [16], in [5], in [7], in assay [8] and in assay [9] was “inactive” each time. Besides, the Potency result in [10], in [11], in assay [12] and in [20] was “inactive” throughout.

Regarding `C[C@@H]1C[C@H]2[C@@H]3C[C@H](F)C4=CC(=O)C=C[C@]4(C)[C@@]3(F)[C@@H](O)C[C@]2(C)[C@@]1(O)C(=O)CO`, the Potency entry in assay [14], in assay [2], in assay [4], in assay [5], in [7] and in assay [8] was “inactive” throughout. Also, the Potency entry in assay [9], in [11] and in assay [12] was “inactive” each time. The result in [1], in assay [6] and in assay [13] was inactive. Also, the Potency in assay [10] is 21.3 µM (active).

For the molecule `CC(C)CCO`, the Potency result in assay [14], in assay [15], in assay [2], in assay [4], in [16] and in assay [19] was “inactive” in each case. In addition, the Potency result in [5], in assay [7], in [8], in assay [9], in [17] and in assay [11] was “inactive” in each case. For the same molecule, the Potency result in assay [12] and in assay [20] was “inactive” in each case. The molecule was classed as inactive in assay [3].

In the case of `OC(CCN1CCCCC1)(c1ccccc1)c1ccccc1`, the Potency result in [14], in assay [15], in assay [2], in assay [4], in assay [16] and in assay [19] was “inactive” each time. Further, the Potency result in assay [5], in assay [7], in assay [8], in assay [9], in [10] and in assay [17] was “inactive” throughout. Besides, the Potency entry in [12] was “inactive”. Further, the molecule was called inactive in assay [1], in assay [6], in assay [18] and in assay [13].

On to `CCOC(=O)OCC/C(SC(=O)OCC)=C(\C)N(C=O)Cc1cnc(C)nc1N`, for which the Potency result in assay [14], in [15], in assay [2], in [4], in assay [16] and in assay [19] was “inactive” each time. Further, the Potency result in assay [5], in assay [7], in assay [8], in [9], in assay [10] and in assay [17] was “inactive” throughout. In addition, in [11], the Potency entry was “inactive”. In addition, the molecule was called inactive in assay [1] and in assay [6]. Also, the PLD induction in assay [13] was 2.13% [at 1.53 µM].

As to `Cc1cc(C)cc([N+](=O)[O-])c1`, the Potency result in [14], in [4], in assay [16], in [5], in assay [7] and in assay [8] was “inactive” in each case. Besides, the Potency entry in [9], in assay [10], in assay [17], in assay [11] and in [20] was “inactive” in each case. Also, the call in assay [1], in [3] and in assay [6] was inactive. The Potency in assay [15] is 55.6 µM (active).
